According to PubChem BioAssay (EPA / NIEHS):
Records with an inconclusive call do not appear. Calls of active or inactive are those of the source. How the source made its calls: active means hit-call score of the fitted dose curve at least 0.9, where 1 is the maximum; inconclusive means response in the unintended direction; inactive means score below 0.9.

Legend:
[1] = ACEA_AR_antagonist_AUC_viability: ACEA Biosciences xCELLigence Real-Time Cell Analysis on Androgen Receptor Antagonism for Viability (AID 2283776);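 further: 22Rv1 human prostate cancer cells growing on impedance electrode plates; hits lower the growth signal relative to DMSO meaning cytotoxicity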
Summary of the method: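 Impedance read-out (RT-CES): area under growth curve at 80 h post-dose, loss of signal scored vs DMSO baseline. 22Rv1 cells; 8-pt 1:4 series, top 100 uM final, ≤0.5% DMSO; biological duplicate.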

[2] = ACEA_AR_agonist_AUC_viability: ACEA Biosciences xCELLigence Real-Time Cell Analysis on Androgen Receptor Agonism for Viability (AID 2283775);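 on AC50: viability read 80 hours after compound addition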
Summary of the method: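 Real-time impedance tracking of 22Rv1 growth, readings every 5 min for 5 h then hourly; area-under-curve viability endpoint at 80 hours, relative to DMSO. Compounds at eight concentrations, 1:4 steps, top 100 uM, n = 2.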

[3] = test system: zebrafish Estrogen Receptor (ESR2B), gene 317733; assay: ATG_zfER2b_XSP1: Attagene TRANS-FACTORIAL Multi-Species (XSP1) HepG2 Assay for zebrafish Estrogen Receptor (ESR2B) (AID 2283773)
Summary of the method: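 Gain-of-signal endpoint relative to DMSO: reporter transcript levels quantified by RT-PCR and capillary electrophoresis after 24 h compound exposure of HepG2 cells expressing a zebrafish ER2b-Gal4 chimera.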

[4] = test system: frog Estrogen Receptor (ESR1), gene 398734; assay: ATG_frER1_XSP1: Attagene TRANS-FACTORIAL Multi-Species (XSP1) HepG2 Assay for frog Estrogen Receptor (ESR1) (AID 2283777)
Summary of the method: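 Human hepatoma HepG2 cells carried transiently transfected multiplexed Gal4-driven reporters and were exposed to test chemicals for 24 hours. Transcripts were quantified by fluorescent RT-PCR with capillary electrophoresis, referenced to DMSO.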

[5] = test system: zebrafish Estrogen Receptor (ESR2A), gene 317734; assay: ATG_zfER2a_XSP1: Attagene TRANS-FACTORIAL Multi-Species (XSP1) HepG2 Assay for zebrafish Estrogen Receptor (ESR2A) (AID 2283778)
Summary of the method: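 Cells were transfected, dosed for 24 h, then total RNA was isolated. After oligo(dT) reverse transcription, reporter sequences were amplified, FAM-labelled by primer extension, digested with HpaI and sized by capillary electrophoresis; DMSO served as baseline.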

[6] = target: chicken Estrogen Receptor (ESR1), ESR1 (gene 396099) (UniProt P06212); assay: ATG_chERa_XSP1: Attagene TRANS-FACTORIAL Multi-Species (XSP1) HepG2 Assay for chicken Estrogen Receptor (ESR1) (AID 2283779)
Chain of chicken Estrogen Receptor (ESR1), ESR1 (gene 396099) (P06212 whole entry, looked up, the tested form may be a part): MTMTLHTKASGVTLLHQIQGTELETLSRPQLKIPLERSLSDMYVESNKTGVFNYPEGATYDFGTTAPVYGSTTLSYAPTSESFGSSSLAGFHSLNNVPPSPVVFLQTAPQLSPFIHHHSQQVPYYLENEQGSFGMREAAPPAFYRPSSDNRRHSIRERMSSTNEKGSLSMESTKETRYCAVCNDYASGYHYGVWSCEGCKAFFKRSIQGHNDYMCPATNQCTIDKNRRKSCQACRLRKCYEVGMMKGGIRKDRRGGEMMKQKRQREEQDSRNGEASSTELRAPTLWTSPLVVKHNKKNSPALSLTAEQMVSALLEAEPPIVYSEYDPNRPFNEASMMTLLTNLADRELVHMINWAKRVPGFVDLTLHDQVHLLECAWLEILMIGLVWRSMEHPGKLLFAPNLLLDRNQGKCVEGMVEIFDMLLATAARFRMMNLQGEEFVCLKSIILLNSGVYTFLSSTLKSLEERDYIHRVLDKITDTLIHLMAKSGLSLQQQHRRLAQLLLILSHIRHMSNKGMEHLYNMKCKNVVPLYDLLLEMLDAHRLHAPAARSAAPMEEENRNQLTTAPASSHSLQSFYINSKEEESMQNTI
Summary of the method: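 Human liver HepG2, transient MRTU transfection (NR-Gal4 chimeras, GAL4-UAS reporters); 24 h compound exposure; 3 nM 6-alpha-fluorotestosterone in medium. Total RNA → RT-PCR → 6-FAM primer extension → HpaI → CE. Positive direction vs DMSO baseline.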

[7] = target: Estrogen receptor (Homo sapiens) (UniProt P03372); assay: ATG_hERa_XSP1: Attagene TRANS-FACTORIAL Multi-Species (XSP1) HepG2 Assay for human Estrogen Receptor (ESR1) (AID 2283780)
Chain of Estrogen receptor (Homo sapiens) (P03372 whole entry, looked up, the tested form may be a part): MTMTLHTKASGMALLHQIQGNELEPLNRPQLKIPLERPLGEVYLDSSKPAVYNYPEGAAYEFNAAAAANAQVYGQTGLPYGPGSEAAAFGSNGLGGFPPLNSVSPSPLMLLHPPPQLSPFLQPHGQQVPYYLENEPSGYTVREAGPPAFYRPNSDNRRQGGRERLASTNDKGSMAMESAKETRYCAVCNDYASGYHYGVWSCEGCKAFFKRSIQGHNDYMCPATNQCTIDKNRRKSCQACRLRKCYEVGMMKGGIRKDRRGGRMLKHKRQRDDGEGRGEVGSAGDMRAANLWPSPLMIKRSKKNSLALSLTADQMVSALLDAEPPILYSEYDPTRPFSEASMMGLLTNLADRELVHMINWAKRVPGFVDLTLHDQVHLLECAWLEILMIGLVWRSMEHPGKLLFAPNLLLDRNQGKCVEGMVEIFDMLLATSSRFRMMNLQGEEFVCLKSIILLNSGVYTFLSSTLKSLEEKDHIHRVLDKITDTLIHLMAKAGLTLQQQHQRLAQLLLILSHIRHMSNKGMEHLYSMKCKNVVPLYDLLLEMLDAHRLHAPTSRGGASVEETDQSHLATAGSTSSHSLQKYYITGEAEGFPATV
Summary of the method: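 HepG2 cells transiently transfected with GAL4-UAS reporter units and chimeric NR-Gal4 constructs; 24 h after dosing, reporter mRNA quantified by RT-PCR and capillary electrophoresis. Medium contained 3 nM 6-alpha-fluorotestosterone; activity fitted as gain-of-signal versus DMSO.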

[8] = STM_H9_NormalizedViability: Cytotoxicity Assessment at 120 hours in the Stemina devTOX quickPredict H9 human embryonic stem cell (hESC)-based Assay (AID 2283784)
Summary of the method: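 Pluripotent H9 cells dosed, fresh medium plus compound q24h → cell layer read by CellTiter-Fluor → RFU blank-corrected, normalized to DMSO 0.1% mean. Loss-of-signal fit, DMSO as baseline.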

[9] = target: Estrogen receptor beta (Homo sapiens) (UniProt Q92731); assay: ATG_hERb_XSP1: Attagene TRANS-FACTORIAL Multi-Species (XSP1) HepG2 Assay for human Estrogen Receptor (ESR2) (AID 2283788)
Chain of Estrogen receptor beta (Homo sapiens) (Q92731 whole entry, looked up, the tested form may be a part): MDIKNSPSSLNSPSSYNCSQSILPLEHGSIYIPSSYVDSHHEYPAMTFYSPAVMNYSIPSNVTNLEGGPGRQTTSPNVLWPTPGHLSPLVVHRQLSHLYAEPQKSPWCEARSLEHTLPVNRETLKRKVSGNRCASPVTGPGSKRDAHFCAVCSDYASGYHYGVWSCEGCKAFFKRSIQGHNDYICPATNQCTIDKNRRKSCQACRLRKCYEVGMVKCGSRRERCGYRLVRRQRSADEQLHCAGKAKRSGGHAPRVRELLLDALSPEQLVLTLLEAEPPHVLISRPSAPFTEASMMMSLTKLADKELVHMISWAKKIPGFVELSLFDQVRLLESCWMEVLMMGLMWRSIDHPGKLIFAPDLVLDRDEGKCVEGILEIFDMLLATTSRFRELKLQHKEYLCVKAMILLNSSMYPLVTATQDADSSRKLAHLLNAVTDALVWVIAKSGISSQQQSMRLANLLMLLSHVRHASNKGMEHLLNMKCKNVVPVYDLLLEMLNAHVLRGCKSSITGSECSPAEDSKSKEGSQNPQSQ
Summary of the method: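 Measured endpoint is transcriptional gain of signal from a GAL4-UAS reporter controlled by chimeric ERβ in HepG2 liver cells. Exposure lasts 24 h alongside 3 nM 6-alpha-fluorotestosterone, with DMSO as negative control.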

[10] = ATG_M_06_XSP1: Attagene TRANS-FACTORIAL Multi-Species (XSP1) HepG2 Assay for M06 Transcription Factor (Internal Marker) (AID 2283790)
Summary of the method: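 Transfected HepG2 multi-reporter system treated 24 h in the presence of 3 nM 6-alpha-fluorotestosterone. The M06 internal marker transcript was quantified by RT-PCR with capillary electrophoresis as a background control, and gain of signal was scored versus DMSO.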

[11] = ATG_M_61_XSP1: Attagene TRANS-FACTORIAL Multi-Species (XSP1) HepG2 Assay for M61 Transcription Factor (Internal Marker) (AID 2283797)
Summary of the method: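 HepG2 cells transiently transfected with multiplexed GAL4-driven reporter units, dosed 24 h with 3 nM 6-alpha-fluorotestosterone present. Reporter mRNA quantified by RT-PCR, 6-FAM labelling, HpaI digestion and capillary electrophoresis; internal-marker background control, gain of signal versus DMSO.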

[12] = target: Peroxisome proliferator-activated receptor gamma (Homo sapiens) (UniProt P37231); assay: ATG_hPPARg_XSP1: Attagene TRANS-FACTORIAL Multi-Species (XSP1) HepG2 Assay for human Peroxisome Proliferator-activated Receptor gamma (PPARg) (AID 2283800)
Chain of Peroxisome proliferator-activated receptor gamma (Homo sapiens) (P37231 whole entry, looked up, the tested form may be a part): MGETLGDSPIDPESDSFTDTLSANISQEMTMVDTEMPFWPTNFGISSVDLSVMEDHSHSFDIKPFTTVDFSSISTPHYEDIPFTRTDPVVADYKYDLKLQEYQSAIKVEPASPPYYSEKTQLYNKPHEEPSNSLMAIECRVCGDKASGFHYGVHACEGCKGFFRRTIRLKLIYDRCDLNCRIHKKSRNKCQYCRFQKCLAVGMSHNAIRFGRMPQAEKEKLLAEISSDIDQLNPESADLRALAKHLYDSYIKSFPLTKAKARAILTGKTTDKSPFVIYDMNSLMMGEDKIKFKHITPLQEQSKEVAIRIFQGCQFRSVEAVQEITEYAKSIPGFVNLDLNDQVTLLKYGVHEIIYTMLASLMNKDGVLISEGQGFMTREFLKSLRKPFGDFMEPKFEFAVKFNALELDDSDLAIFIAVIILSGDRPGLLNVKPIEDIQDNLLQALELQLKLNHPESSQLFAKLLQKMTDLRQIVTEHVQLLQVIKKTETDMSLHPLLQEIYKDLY
Summary of the method: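 HepG2 cells transiently transfected with GAL4-UAS reporter units carrying chimeric NR-Gal4 proteins; 3 nM 6-alpha-fluorotestosterone present. After 24 h dosing, reporter mRNA quantified by RT-PCR and capillary electrophoresis; gain of signal relative to DMSO.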

[13] = test system: zebrafish Peroxisome Proliferator-activated Receptor gamma (PPARg), gene 557037; assay: ATG_zfPPARg_XSP1: Attagene TRANS-FACTORIAL Multi-Species (XSP1) HepG2 Assay for zebrafish Peroxisome Proliferator-activated Receptor gamma (PPARg) (AID 2283801)
Summary of the method: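 HepG2 cells transiently transfected with GAL4-UAS reporter units including a zebrafish PPARg–GAL4 chimera, dosed 24 h with 3 nM 6-alpha-fluorotestosterone present. Reporter mRNA quantified by RT-PCR, FAM labelling, HpaI digestion and capillary electrophoresis; induction versus DMSO.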

[14] = target: mouse Peroxisome Proliferator-activated Receptor gamma (PPARg), Pparg (gene 19016) (UniProt P37238); assay: ATG_mPPARg_XSP1: Attagene TRANS-FACTORIAL Multi-Species (XSP1) HepG2 Assay for mouse Peroxisome Proliferator-activated Receptor gamma (PPARg) (AID 2283802)
Chain of mouse Peroxisome Proliferator-activated Receptor gamma (PPARg), Pparg (gene 19016) (P37238 whole entry, looked up, the tested form may be a part): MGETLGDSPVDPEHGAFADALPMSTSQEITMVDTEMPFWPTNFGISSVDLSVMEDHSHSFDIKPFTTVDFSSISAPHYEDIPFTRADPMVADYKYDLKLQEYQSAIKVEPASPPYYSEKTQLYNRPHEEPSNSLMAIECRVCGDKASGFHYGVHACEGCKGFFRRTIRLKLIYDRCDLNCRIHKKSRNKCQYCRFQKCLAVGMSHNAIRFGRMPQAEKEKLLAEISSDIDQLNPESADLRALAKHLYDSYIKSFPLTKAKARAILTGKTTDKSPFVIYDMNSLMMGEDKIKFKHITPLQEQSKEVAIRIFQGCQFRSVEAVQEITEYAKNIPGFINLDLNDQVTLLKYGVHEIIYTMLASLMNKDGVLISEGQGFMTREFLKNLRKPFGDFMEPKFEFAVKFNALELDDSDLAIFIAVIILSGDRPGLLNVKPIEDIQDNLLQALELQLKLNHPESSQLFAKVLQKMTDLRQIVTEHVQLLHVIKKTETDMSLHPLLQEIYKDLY
Summary of the method: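 HepG2 cells transiently transfected with GAL4-UAS reporter units driven by mouse PPARg–GAL4 chimera; 3 nM 6-alpha-fluorotestosterone present. After 24 h dosing, reporter mRNA quantified by RT-PCR, fluorescent labelling and capillary electrophoresis; gain of signal versus DMSO.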

[15] = test system: frog Estrogen Receptor (ESR2), gene 100174814; assay: ATG_frER2_XSP1: Attagene TRANS-FACTORIAL Multi-Species (XSP1) HepG2 Assay for frog Estrogen Receptor (ESR2) (AID 2283774)
Summary of the method: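 Transactivation of an exogenous receptor-Gal4 fusion is tracked in transfected HepG2 cells via induced reporter transcript levels. After 24 h treatment, RT-PCR with capillary electrophoresis quantifies signal gain over DMSO.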

[16] = test system: turtle Estrogen Receptor (ESR1), gene 101933533; assay: ATG_trERa_XSP1: Attagene TRANS-FACTORIAL Multi-Species (XSP1) HepG2 Assay for turtle Estrogen Receptor (ESR1) (AID 2283781)
Summary of the method: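 Activity was taken as gain of reporter transcript over DMSO controls. HepG2 cells carrying GAL4-UAS-driven reporters were exposed for 24 h before RNA was extracted and reporter sequences were measured by fluorescence after capillary separation.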

[17] = target: GAL4 Transcription Factor (Internal Marker), GAL4 (gene 855828) (UniProt P04386); assay: ATG_GAL4_XSP1: Attagene TRANS-FACTORIAL Multi-Species (XSP1) HepG2 Assay for GAL4 Transcription Factor (Internal Marker) (AID 2283789)
Chain of GAL4 Transcription Factor (Internal Marker), GAL4 (gene 855828) (P04386 whole entry, looked up, the tested form may be a part): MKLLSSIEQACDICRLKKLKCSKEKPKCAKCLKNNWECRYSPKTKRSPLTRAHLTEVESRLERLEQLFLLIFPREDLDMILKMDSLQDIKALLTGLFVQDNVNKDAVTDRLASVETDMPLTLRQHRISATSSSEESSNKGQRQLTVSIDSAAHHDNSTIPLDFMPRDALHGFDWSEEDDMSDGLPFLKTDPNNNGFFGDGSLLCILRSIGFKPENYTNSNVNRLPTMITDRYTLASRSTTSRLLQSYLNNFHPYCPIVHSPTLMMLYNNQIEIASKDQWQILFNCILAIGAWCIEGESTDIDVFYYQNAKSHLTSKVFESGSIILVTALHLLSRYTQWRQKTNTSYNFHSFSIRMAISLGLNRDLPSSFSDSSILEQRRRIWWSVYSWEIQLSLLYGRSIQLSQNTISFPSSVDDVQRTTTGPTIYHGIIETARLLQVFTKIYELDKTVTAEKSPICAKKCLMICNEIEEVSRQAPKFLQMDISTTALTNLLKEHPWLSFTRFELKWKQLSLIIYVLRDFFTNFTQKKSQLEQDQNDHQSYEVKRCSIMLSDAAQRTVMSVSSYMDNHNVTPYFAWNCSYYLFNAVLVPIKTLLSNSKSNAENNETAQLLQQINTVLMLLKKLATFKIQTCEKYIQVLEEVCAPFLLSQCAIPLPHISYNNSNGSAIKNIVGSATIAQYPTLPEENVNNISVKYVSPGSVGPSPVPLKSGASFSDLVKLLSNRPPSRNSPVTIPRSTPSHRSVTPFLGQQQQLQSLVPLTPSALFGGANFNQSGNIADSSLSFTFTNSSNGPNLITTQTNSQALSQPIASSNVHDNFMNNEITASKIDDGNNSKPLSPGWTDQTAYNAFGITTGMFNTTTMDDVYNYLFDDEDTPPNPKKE
Summary of the method: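 HepG2 cells transiently transfected with multiplexed GAL4-UAS reporter units were exposed for 24 h with 3 nM 6-alpha-fluorotestosterone present. Reporter mRNA was quantified by RT-PCR, FAM labelling, HpaI digestion and capillary electrophoresis; background-control readout, gain-of-signal versus DMSO.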

[18] = ATG_M_32_XSP1: Attagene TRANS-FACTORIAL Multi-Species (XSP1) HepG2 Assay for M32 Transcription Factor (Internal Marker) (AID 2283799)
Summary of the method: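 HepG2 cells transiently transfected with multi-species TRANS reporter units, dosed 24 h with 3 nM 6-alpha-fluorotestosterone present. Internal-marker reporter mRNA quantified by RT-PCR and capillary electrophoresis; positive-direction fit versus DMSO.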

## O=C(O)[C@H](O)[C@@H](O)C(=O)O
[1]
  outcome: inactive

## CCCOc1ccc(S(=O)(=O)N2CCN(CC)CC2)cc1-c1nc2c(CC)n(Cc3ccccn3)nc2c(=O)[nH]1
[2]
  outcome: inactive
[1]
  outcome: inactive

## CCCCCCCCCCCCCCO
[1]
  AC50: 50 µM (active)

## c1ccc2cc3ccccc3cc2c1
[1]
  outcome: inactive

## OC[C@H]1O[C@@](CO)(O[C@H]2O[C@H](CO)[C@@H](O)[C@H](O)[C@H]2O)[C@@H](O)[C@@H]1O
[1]
  outcome: inactive

## O=C(O)CO
[1]
  outcome: inactive

## CC(C)C(=O)Nc1ccc([N+](=O)[O-])c(C(F)(F)F)c1
[3]
  outcome: inactive
[4]
  outcome: inactive
[5]
  outcome: inactive
[6]
  outcome: inactive
[7]
  outcome: inactive
[8]
  AC50: 65.6 µM (active)
[9]
  outcome: inactive
[10]
  outcome: inactive
[11]
  outcome: inactive
[12]
  AC50: 21.9 µM (active)
[13]
  outcome: inactive
[14]
  AC50: 27.1 µM (active)

## c1ccc2c(c1)-c1cccc3c1c-2cc1ccccc13
[2]
  AC50: 36.5 µM (active)
[1]
  AC50: 4.1 µM (active)

## COCc1nnc(-c2ccc[n+]([O-])c2)n1-c1c(Cl)c(Cl)cc2[nH]c(=O)c(=O)[nH]c12
[2]
  outcome: inactive
[1]
  outcome: inactive

## OCc1ccccc1
[1]
  outcome: inactive

## OC[C@H]1O[C@@H]2O[C@H]3[C@H](O)[C@@H](O)[C@@H](O[C@H]4[C@H](O)[C@@H](O)[C@@H](O[C@H]5[C@H](O)[C@@H](O)[C@@H](O[C@H]6[C@H](O)[C@@H](O)[C@@H](O[C@H]7[C@H](O)[C@@H](O)[C@@H](O[C@H]1[C@H](O)[C@H]2O)O[C@@H]7CO)O[C@@H]6CO)O[C@@H]5CO)O[C@@H]4CO)O[C@@H]3CO
[1]
  outcome: inactive

## OCCNCCO
[1]
  outcome: inactive

## O=C(O)c1cccc(C[C@@H]2COc3ccc(OCc4nc5cc(F)ccc5s4)cc3[C@@H]2O)c1
[2]
  outcome: inactive
[1]
  outcome: inactive

## CC(=O)c1ccccc1
[2]
  outcome: inactive
[1]
  outcome: inactive

## CCc1ccc(O)c(C(C)(C)C)c1
[2]
  AC50: 66.1 µM (active)
[1]
  AC50: 70.5 µM (active)

## CCOC(N)=O
[1]
  outcome: inactive

## CNC(C)=O
[1]
  outcome: inactive

## C=CN1CCCC1=O
[1]
  outcome: inactive

## c1ccc2ncccc2c1
[1]
  outcome: inactive

## C=CCc1cc(S(=O)(=O)c2ccc(O)c(CC=C)c2)ccc1O
[3]
  AC50: 1.68 µM (active)
[15]
  AC50: 1.53 µM (active)
[1]
  AC50: 24.5 µM (active)
[6]
  AC50: 1.19 µM (active)
[7]
  AC50: 1.36 µM (active)
[16]
  AC50: 1 µM (active)
[9]
  outcome: inactive
[17]
  outcome: inactive
[10]
  outcome: inactive
[11]
  outcome: inactive
[18]
  outcome: inactive
[12]
  AC50: 4.14 µM (active)
[13]
  outcome: inactive
[14]
  AC50: 3.63 µM (active)
